For experiment [1], the target named is Peroxisome proliferator-activated receptor gamma (Homo sapiens) (UniProt P37231). The experiment in a line: qHTS assay for small molecule agonists of peroxisome proliferator-activated receptor gamma signaling (AID 588536; active = well fitted curve in the direction sought with a large enough effect in the signal ratio, with a control signal flat, not every such curve was filed as active; the % refers to the signal ratio;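 note: 0% = DMSO basal wells and 100% = rosiglitazone at 2 µM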). The method in brief: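 PPAR-gamma-UAS-bla HEK293 cells in medium with 1% charcoal/dextran-treated FBS were exposed to compounds for 16 h at 37 C. Beta-lactamase activity was read with CCF4 substrate (405 nm excitation, 460/530 nm emission).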
Sequence of Peroxisome proliferator-activated receptor gamma (Homo sapiens) (P37231 whole entry, looked up): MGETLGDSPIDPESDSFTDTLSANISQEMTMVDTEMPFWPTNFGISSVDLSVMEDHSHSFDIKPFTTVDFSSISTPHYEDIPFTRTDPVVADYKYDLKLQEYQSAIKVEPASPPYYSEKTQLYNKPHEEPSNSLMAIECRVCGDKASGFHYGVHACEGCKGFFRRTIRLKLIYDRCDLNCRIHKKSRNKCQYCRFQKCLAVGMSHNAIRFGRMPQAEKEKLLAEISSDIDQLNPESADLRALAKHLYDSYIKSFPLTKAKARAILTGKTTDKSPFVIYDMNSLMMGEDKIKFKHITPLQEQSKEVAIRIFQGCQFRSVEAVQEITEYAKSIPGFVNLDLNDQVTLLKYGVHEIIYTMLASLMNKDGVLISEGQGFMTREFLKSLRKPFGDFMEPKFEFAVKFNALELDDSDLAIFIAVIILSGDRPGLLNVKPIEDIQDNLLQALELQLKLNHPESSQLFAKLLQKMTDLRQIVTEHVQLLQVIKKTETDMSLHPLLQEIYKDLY

Experiment [2] has the same target. Kind of experiment: qHTS assay for small molecule antagonists of peroxisome proliferator-activated receptor gamma signaling (AID 588537; active = well fitted inhibition curve with a large enough effect in the signal ratio, with a control signal flat, not every such curve was filed as active; the % refers to the signal ratio;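 note: reporter cells co-stimulated with 50 nM rosiglitazone agonist during compound treatment; % of control where 0% means no effect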). The method in brief: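 We seeded GeneBLAzer HEK293 reporter cells at 3000 per well, allowed 6-6.5 h attachment at 37 C, then co-treated with test compound titrations and 50 nM rosiglitazone overnight (16 h). Inhibition was quantified from 460/530 nm emission ratios.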

Experiment [3] has as its target Vitamin D3 receptor (Homo sapiens) (UniProt P11473). Kind of experiment: qHTS assay for small molecule antagonists of vitamin D receptor signaling (AID 588541).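 Note: receptor activated by calcitriol during compound treatment; series mostly up to about 77 µM; % is set by controls: 0 for no effect and ±100 for the full control effect.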 The method in brief:
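VDR-UAS-bla HEK293T cells (2000/well, 2% charcoal-stripped FBS) were treated with titrated compounds plus 1-alpha,25-dihydroxyvitamin D3 (50 nM or 3 nM final) for 16 h at 37 C. CCF4 beta-lactamase fluorescence was read; Hill fits gave IC50.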

The target is the same in experiment [4]. The experiment in a line: qHTS assay for small molecule agonists of vitamin D receptor signaling (AID 588543).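 Note: 0% = DMSO basal and 100% = reference agonist control.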 The method in brief:
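Agonist-mode beta-lactamase reporter: HEK293T VDR-UAS-bla cells in charcoal-stripped 2% FBS, compound series 16 h 37 C, CCF4 2 h RT. EC50 from Hill fit, scaled against DMSO and 50 nM calcitriol control.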

Experiment [5] in a line: qHTS assay for small molecule agonists of retinoid X receptor alpha signaling (AID 588544). To be noted: HEK293T RXRa-UAS-bla, beta-lactamase reporter, 18 h; 530 nm emission.
Experiment [6] deals with Retinoic acid receptor RXR-alpha (Homo sapiens) (UniProt P19793). Described as above.
Sequence of Retinoic acid receptor RXR-alpha (Homo sapiens) (P19793 whole entry, looked up): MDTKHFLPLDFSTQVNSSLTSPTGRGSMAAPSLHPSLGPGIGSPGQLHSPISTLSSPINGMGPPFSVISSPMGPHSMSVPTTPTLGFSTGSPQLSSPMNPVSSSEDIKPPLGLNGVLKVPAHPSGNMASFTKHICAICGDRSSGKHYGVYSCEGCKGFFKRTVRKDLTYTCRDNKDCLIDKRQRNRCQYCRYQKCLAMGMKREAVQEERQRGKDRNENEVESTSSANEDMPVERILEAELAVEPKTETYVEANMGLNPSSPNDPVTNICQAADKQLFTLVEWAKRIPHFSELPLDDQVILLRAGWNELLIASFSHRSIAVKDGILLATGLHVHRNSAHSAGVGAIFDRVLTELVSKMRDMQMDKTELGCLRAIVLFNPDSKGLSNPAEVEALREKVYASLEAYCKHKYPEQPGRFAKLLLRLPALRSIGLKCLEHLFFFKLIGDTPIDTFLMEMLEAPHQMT
The target of experiment [7] is Thyroid hormone receptor beta (Homo sapiens) (UniProt P10828). The experiment in a line: qHTS assay for small molecule agonists of thyroid hormone receptor beta signaling (AID 588545).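 Note: 0% = DMSO only and 100% = 10 nM T3.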 The method in brief: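 Beta-lactamase reporter activity under TR response element control is measured in HEK 293 cells after 18 hrs compound exposure. Signal is ratiometric CCF4 fluorescence, 460/530 nm.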
Sequence of Thyroid hormone receptor beta (Homo sapiens) (P10828 whole entry, looked up): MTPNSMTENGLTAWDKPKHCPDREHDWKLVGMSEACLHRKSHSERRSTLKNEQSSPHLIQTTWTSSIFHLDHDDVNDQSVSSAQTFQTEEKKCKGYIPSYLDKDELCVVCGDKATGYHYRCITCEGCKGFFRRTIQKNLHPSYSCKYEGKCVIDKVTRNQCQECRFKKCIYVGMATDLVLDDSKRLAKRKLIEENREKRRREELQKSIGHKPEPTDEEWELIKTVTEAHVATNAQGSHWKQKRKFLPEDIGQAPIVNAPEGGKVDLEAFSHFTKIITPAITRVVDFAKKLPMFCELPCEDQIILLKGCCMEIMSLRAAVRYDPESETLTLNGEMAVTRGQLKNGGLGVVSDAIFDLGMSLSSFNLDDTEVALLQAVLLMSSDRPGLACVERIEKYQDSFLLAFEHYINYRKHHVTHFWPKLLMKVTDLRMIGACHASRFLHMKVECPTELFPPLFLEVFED

Experiment [8] in a line: qHTS assay for small molecule antagonists of retinoid X receptor alpha signaling (AID 588546; active = well fitted inhibition curve with a large enough effect in the signal ratio, with a control signal flat, not every such curve was filed as active; the % refers to the signal ratio;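 note: cells stimulated with 9-cis-retinoic acid as agonist; % is set by controls: 0 for no effect and ±100 for the full control effect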). To be noted: HEK293T RXRa-UAS-bla, beta-lactamase ratio, antagonist mode; measured here: W530 green channel, cytotoxicity proxy. The method in brief: (§1)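 Beta-lactamase reporter inhibition, read as CCF4 fluorescence ratio (ex 405, em 460/530 nm) after 2 h at RT. HEK293T UAS-bla cells, 2500/well, were stimulated with 9-cis-RA at 500 or 100 nM final alongside test compound for 18 h at 37 C.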

The target of experiment [9] is Retinoic acid receptor RXR-alpha (Homo sapiens) (UniProt P19793). The description is as above. Conditions: HEK293T RXRa-UAS-bla, beta-lactamase ratio, antagonist mode. The method in brief:
as §1

Experiment [10] concerns the target Thyroid hormone receptor beta (Homo sapiens) (UniProt P10828). The experiment in a line: qHTS assay for small molecule antagonists of thyroid hormone receptor beta signaling (AID 588547; active = well fitted inhibition curve with a large enough effect in the signal ratio, with a control signal flat, not every such curve was filed as active; the % refers to the signal ratio;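 note: cells stimulated with 0.4 nM T3 agonist during compound exposure; series mostly up to about 77 µM; % is set by controls: 0 for no effect and ±100 for the full control effect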). Conditions: TR-UAS-bla HEK293, beta-lactamase ratio, antagonist mode, 18 h. The gist of the method: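 TR-UAS-bla GripTite HEK293 cells in 2% charcoal/dextran FBS medium were preincubated 4 h at 37 C, given compound (0.59 nM to 92 uM) plus 0.4 nM T3 (final) for 18 h, then CCF4 for 2 h at RT; Hill fit gave IC50.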

Experiment [11] deals with Voltage-gated inwardly rectifying potassium channel KCNH2 (Homo sapiens) (UniProt Q12809). The experiment in a line: qHTS Assay for Small Molecule Inhibitors of the Human hERG Channel Activity (AID 588834; active = well fitted curve in the direction sought with a large enough effect; an effect the other way counts as inactive or inconclusive;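 note: top concentration of the series differs between compounds; % is set by controls: 0 for no effect and ±100 for the full control effect; lower thallium flux fluorescence means stronger hERG block; nearly all actives have a fitted effect of over 50% in size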). The gist of the method: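 Kinetic FDSS fluorescence; U2OS + hERG BacMam (~100 virus particles/cell); FluxOR Tl+ flux; ~10 min cpd; AC50 (Hill).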
Sequence of Voltage-gated inwardly rectifying potassium channel KCNH2 (Homo sapiens) (Q12809 whole entry, looked up): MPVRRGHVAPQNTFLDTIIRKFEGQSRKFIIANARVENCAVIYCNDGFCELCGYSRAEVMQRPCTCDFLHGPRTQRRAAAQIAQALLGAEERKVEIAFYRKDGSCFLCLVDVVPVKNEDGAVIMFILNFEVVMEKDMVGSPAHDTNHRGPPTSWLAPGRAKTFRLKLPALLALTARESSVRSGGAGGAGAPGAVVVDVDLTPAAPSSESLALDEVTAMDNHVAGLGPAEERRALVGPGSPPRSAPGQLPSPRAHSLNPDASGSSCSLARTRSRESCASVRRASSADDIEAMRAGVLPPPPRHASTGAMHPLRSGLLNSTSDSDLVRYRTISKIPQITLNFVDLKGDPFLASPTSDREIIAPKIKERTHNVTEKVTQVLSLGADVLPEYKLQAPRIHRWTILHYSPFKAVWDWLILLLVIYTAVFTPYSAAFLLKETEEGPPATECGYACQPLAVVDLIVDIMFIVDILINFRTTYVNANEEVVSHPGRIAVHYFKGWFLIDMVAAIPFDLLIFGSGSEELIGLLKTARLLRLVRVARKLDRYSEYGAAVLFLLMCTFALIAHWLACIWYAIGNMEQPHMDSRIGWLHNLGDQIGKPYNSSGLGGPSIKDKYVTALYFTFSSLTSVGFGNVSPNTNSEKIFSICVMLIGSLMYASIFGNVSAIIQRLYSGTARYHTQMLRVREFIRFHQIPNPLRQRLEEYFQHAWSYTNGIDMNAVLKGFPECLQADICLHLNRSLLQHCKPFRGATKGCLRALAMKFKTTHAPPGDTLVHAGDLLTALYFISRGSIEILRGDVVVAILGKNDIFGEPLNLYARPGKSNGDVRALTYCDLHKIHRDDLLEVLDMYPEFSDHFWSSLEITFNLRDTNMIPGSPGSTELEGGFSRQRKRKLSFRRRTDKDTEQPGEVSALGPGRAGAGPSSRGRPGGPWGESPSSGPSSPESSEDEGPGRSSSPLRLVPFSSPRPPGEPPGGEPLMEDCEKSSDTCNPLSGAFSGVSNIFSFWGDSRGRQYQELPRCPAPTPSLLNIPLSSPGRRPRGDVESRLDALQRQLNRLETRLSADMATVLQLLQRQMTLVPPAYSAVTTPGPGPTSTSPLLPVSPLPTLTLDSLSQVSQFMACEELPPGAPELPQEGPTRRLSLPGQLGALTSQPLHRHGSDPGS
A short description of experiment [12]: S16 Schwann cell viability assay (CellTiter-Glo assay) (AID 624031; active = well fitted curve in the direction sought with a large enough effect; an effect the other way counts as inactive or inconclusive;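 note: cellular ATP luminescence as a viability measure; series mostly up to about 58 µM; plate controls were DMSO-treated cells for no effect and cell-free wells for full effect; nearly all actives have a fitted effect of over 70% in size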). The gist of the method:
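Native S16 Schwann cells (rat), serum-containing medium, overnight attachment then 24 h drug exposure at 37 °C/5% CO2. CellTiter-Glo ATP signal; normalized to cell-free and vehicle wells.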

Experiment [13] can be described thus: S16 Schwann cell PMP22 intronic element beta-lactamase assay (AID 624044).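 Note: 0% = DMSO and -100% = potassium clavulanate positive control; nearly all actives have a fitted effect of over 15% in size.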 The method in brief: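 Rat S16 Schwann cells with beta-Lac driven by a PMP22 intronic element, compound-treated 24 h at 37 °C. LiveBLAzer FRET B/G read: 460 nm normalized to potassium clavulanate vs DMSO; 535 nm FRET as viability; concentration-effect curves classified.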
Experiment [14] addresses Luciferin 4-monooxygenase (Photinus pyralis) (UniProt P08659). The experiment in a line: Biochemical firefly luciferase enzyme assay for NPC (AID 624030; active = well fitted curve in the direction sought with a large enough effect; an effect the other way counts as inactive or inconclusive;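 note: purified P. pyralis luciferase at 10 nM with luciferin and ATP substrate; series mostly up to about 59 µM; 0% = DMSO and -100% = full luciferase inhibition by PTC124 control; nearly all actives have a fitted effect of over 70% in size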). The gist of the method: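 Counter-screen for direct inhibition of the luciferase enzyme by approved-drug library compounds, run at 10 nM enzyme in 50 mM Tris acetate (final). Luminescence was read within 5 min of enzyme-buffer addition and normalized to PTC124 versus DMSO (0%).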

Experiment [15] is described as follows: S16 Schwann cell PMP22 intronic element firefly luciferase assay (AID 624032; active = well fitted curve in the direction sought with a large enough effect; an effect the other way counts as inactive or inconclusive;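 note: series mostly up to about 58 µM; plate controls were DMSO for no effect and PTC124 positive control mean for full effect; nearly all actives have a fitted effect of over 30% in size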). The method in brief: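 Rat S16 Schwann cells stably carrying a PMP22 intronic element-driven Fluc reporter were seeded overnight, then exposed to compounds for 24 h at 37 °C. Luminescence was normalized to PTC124 (positive control) and DMSO (0% activity).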

Where “and” joins values, the source holds several entries; their conditions need not be identical. Equal values may be shown once. Records with an inconclusive call do not appear. Calls of active or inactive are those of the source. Unless noted, calls come from the whole dose curve.

Sequence of Luciferin 4-monooxygenase (Photinus pyralis) (P08659 whole entry, looked up): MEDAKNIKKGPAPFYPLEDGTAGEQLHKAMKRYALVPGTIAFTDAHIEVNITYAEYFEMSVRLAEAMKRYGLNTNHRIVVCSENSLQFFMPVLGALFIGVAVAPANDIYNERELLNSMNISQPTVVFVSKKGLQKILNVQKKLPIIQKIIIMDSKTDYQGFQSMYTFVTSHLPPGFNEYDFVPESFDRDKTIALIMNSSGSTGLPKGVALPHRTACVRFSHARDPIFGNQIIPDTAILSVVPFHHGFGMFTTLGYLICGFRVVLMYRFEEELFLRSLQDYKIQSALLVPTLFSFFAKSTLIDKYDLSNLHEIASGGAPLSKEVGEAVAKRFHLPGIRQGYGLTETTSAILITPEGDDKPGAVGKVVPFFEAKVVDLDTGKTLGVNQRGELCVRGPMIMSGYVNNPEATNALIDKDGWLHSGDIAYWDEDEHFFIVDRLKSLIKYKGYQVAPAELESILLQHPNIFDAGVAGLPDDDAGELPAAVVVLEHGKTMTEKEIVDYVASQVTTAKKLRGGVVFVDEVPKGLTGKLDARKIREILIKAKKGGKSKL
Sequence of Vitamin D3 receptor (Homo sapiens) (P11473 whole entry, looked up): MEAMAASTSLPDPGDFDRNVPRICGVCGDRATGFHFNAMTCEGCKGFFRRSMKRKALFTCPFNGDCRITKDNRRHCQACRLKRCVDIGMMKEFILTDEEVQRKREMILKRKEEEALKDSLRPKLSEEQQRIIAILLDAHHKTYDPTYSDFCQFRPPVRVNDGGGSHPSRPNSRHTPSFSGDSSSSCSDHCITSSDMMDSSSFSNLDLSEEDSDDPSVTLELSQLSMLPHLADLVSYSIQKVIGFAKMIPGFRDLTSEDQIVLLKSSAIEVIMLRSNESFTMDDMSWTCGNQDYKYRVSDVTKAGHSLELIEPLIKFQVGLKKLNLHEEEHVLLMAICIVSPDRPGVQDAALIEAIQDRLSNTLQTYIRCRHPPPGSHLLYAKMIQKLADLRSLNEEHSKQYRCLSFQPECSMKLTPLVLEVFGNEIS

As to `O=C1CCO1`, the compound was called inactive in experiment [1], in experiment [4] and in experiment [7]. Also, the Potency entry in [2], in [3], in experiment [6], in experiment [11], in [12] and in [13] was “inactive” in each case. The max response in experiment [5] is -0.599%; in experiment [8], -9.31%; in experiment [9], 14.1% (inactive). Also, in [10], the activity change % (negative = inhibition) is 16.1% (inactive).
Consider `CCCSP(=O)(OCC)SCCC`, for which the call in experiment [1], in experiment [4] and in experiment [7] was inactive. Moreover, the Potency result in experiment [2], in experiment [3] and in experiment [6] was “inactive” in each case. Also, the max response is -4.11% in [5], -12.4% in [8] and -0.503% (inactive) in [9]. Further, in experiment [10], the activity change % (negative = inhibition) is 4.95% (inactive).
Take `[O]=[Cd]`: the outcome in experiment [1], in [4] and in experiment [7] was inactive. The Potency entry in [2], in experiment [3], in experiment [6], in [11], in experiment [14] and in [12] was “inactive” throughout. In addition, the Potency entry in experiment [13] was “inactive”. Besides, the max response in experiment [5] was -12.6%; in experiment [8] it was -14.7%; in experiment [9] it was -2.87% (inactive). Further, the activity change % (negative = inhibition) in experiment [10] is -10.1% (inactive).
`O=c1[nH]c(=O)n(Cl)c(=O)n1Cl`: the call in experiment [1] and in experiment [7] was inactive. The Potency result in experiment [2], in [6], in experiment [14], in [12] and in experiment [13] was “inactive” each time. Besides, the max response in experiment [5] is -3.39%. In addition, the activity change % (negative = inhibition) in experiment [10] is 1.99% (inactive).
For `CCCCCl`, the outcome in [1], in [4] and in [7] was inactive. The Potency entry in [3], in experiment [6], in [11], in experiment [14], in experiment [12] and in experiment [15] was “inactive” in each case. In addition, the Potency entry in experiment [13] was “inactive”. Also, the max response was -0.522% in [5], -8.74% in [8] and 21% (inactive) in experiment [9].
For `O=[N+]([O-])c1ccccc1`, the call in [1] and in experiment [7] was inactive. Moreover, the Potency entry in experiment [2], in [6], in [11], in [12], in [15] and in [13] was “inactive” throughout. The max response in experiment [5] was -10.6% and -11.5%; in experiment [8] it was -18.4%; in experiment [9], -0.8% (inactive). The activity change % (negative = inhibition) in experiment [10] is -11.4% (inactive).
For `CC(C)CCON=O`, the call in [1], in experiment [4] and in [7] was inactive. The Potency result in experiment [2], in experiment [3], in [6], in experiment [11], in [14] and in experiment [12] was “inactive” each time. The Potency entry in [13] is “inactive”. The max response in experiment [5] was determined as 4.6%. Further, in experiment [10], the activity change % (negative = inhibition) was -6.62% (inactive).
For the compound `ClC(Cl)(Cl)Cl`, the call in experiment [1], in experiment [4] and in experiment [7] was inactive. The Potency entry in experiment [2], in experiment [3], in [6], in experiment [11], in experiment [14] and in experiment [12] was “inactive” throughout. For the same compound, the Potency result in experiment [15] and in [13] was “inactive” each time. Moreover, the max response was -19.2% and -11.8% in [5]; -0.129% in experiment [8]; 1.39% (inactive) in experiment [9]. The activity change % (negative = inhibition) in experiment [10] was -13.7% (inactive) and 5.43% (inactive).

Source of the values: PubChem BioAssay (NCATS).
